Experimental data: ChEMBL document CHEMBL4513216, “Probing the Open Global Health Chemical Diversity Library for Multistage-Active Starting Points for Next-Generation Antimalarials” (ACS Infect Dis, 2020)
In all, about 69,000 compounds went through this assay and about 8,600 (12%) showed an effect of 50% or more. This excerpt belongs to a sample that is enriched for strong results.

Tested on: Plasmodium berghei
Assay: Screen against P. berghei liver stage (PbLuc), transformed with Luciferase, at 10uM
Type: functional, HepG2
Conditions: tested at 10 uM

Row | Compound | INHIBITION
1 | CC(C)c1n[nH]c(C(=O)Nc2ccnn2C(C)C)c1Br | 88.5%
2 | c1ccc2c(Cc3nnc([C@H]4CCN(C5CCC5)C4)o3)c[nH]c2c1 | -4.88%
3 | COCC(=O)N1CCN(C(=O)NC(C)C)CC2(CC(=O)N(C)C2)C1 (stereo not given) | 45.2%
4 | CCNC(=O)N(C)CCCc1n[nH]c(N)c1C#N | 40.9%
5 | COCC(=O)N1CC[C@@H]2O[C@H](COCc3ccncc3)CC[C@@H]21 | 33.5%
6 | Cc1cccc(OC2CCN(c3ncc(C#N)cc3Cl)CC2)n1 | 12.4%
7 | CCc1nccn1CC(=O)Nc1cccc(C(=O)N(C)C)c1 | 0.0996%
8 | CCOc1ccc(C(F)(F)F)cc1NCc1cc(C)on1 | 64.7%
9 | c1ccc(CNCC2Cn3nnc(-c4ccncc4)c3CO2)nc1 (stereo not given) | 64.5%
10 | O=C1CCC(C(=O)Nc2ccc(=O)n(Cc3ccc(Cl)c(Cl)c3)c2)N1 (stereo not given) | -20.5%
11 | c1ccc(N2CCCC3(COCCN(c4nccs4)C3)C2)nc1 (stereo not given) | 68.5%
12 | CN(Cc1n[nH]c2c1CCC2)c1nc(C2CCCC2)nc2c1CNC2 | 26.8%
13 | CC(C)(C)N1CC(C(=O)N2CC(Oc3ccc(F)cc3)C2)CC1=O (stereo not given) | 18.5%
14 | CN(C)c1ccc(CNCc2cnc(N3CCOCC3)nc2)cn1 | 12.6%
15 | Cn1ncc2c1CCCC2NCc1cccnc1 (stereo not given) | 3.3%
16 | CN1CCOCC2(CCCN(C(=O)c3cn(C)cn3)C2)C1 (stereo not given) | -57.7%
17 | O=C(NC1CC1)N1C[C@@H]2CCN(C(=O)c3cscn3)[C@@H]2C1 | -1.28%
18 | Cn1cc(CNCC2Cn3nnc(-c4ccccc4)c3CO2)cn1 (stereo not given) | 62%
19 | CCc1c(C)nc2cc(C3CCN(Cc4ccccc4F)C3)nn2c1O (stereo not given) | 85.9%
20 | CC(=O)NCC(=O)N1CCOC2(CCCN(c3cccnc3)C2)C1 (stereo not given) | 6.8%
21 | CCCNc1ncc(CN2CCC3(CCNC(=O)CC3)CC2)cn1 | -41.8%
22 | CCN1CCCC1CNC(=O)Cc1c(-c2ccc(Cl)cc2)n[nH]c1C (stereo not given) | 14.4%

Row | Compound | INHIBITION
23 | O=C(c1c[nH]c(=O)c(Cl)c1)N1C[C@H]2CC[C@@H](C1)N(Cc1ccccc1)C2 | -23.2%
24 | O=C(CC1CCCC1)N1CCC(c2cc3ncccc3c(O)n2)CC1 | -2.11%
25 | Cc1cc(C)n(C2CCCN(C(=O)Cc3cccs3)C2)n1 (stereo not given) | -5.25%
26 | CC(C)(C)n1nnnc1CN(Cc1ccccc1)Cc1ccc(Cl)cc1 | 81.4%
27 | Fc1cc(F)cc(CN2CCC(c3cc4ncccc4cn3)CC2)c1 | 32.3%
28 | COc1ccc(Oc2cccnc2)cc1CN1CCCC1 | 49.4%
29 | CC(C)c1noc(CCC(=O)N2CCSCC2)n1 | 51.8%
30 | Cc1cc(C)cc(CN2CCN(Cc3cc(C#N)n(C)c3)CC2=O)c1 | 11.8%
31 | Cn1c(N)nnc1SCc1c(F)cccc1Br | 55.4%
32 | Cc1ccc(C)c(CN2C[C@@H]3CC[C@H]2CN(C(=O)c2cccnc2)C3)c1 | -70.7%
33 | CC(C)(C(=O)N1CCCC(OCc2cccnc2)C1)n1cccc1 (stereo not given) | 23.1%
34 | CCN(CC(=O)NC)S(=O)(=O)c1cnc2c(c1)c(C)nn2C | 12.7%
35 | Cc1occc1C(=O)N1CCc2c(CNS(C)(=O)=O)cncc2C1 | 6.55%
36 | Cn1cc(CN2C[C@H]3CCC[C@@]3(COCC3CC3)C2)cn1 | 8.6%
37 | COCC(=O)NCC1CCC(c2nnc(-c3ccncc3)o2)CC1 (stereo not given) | 13.7%
38 | COc1c(Cl)cc(Cl)cc1CN1CCC(C(N)=O)C1 (stereo not given) | -11.3%
39 | CC(C)N1CCO[C@H]2CN(C(=O)c3ccsc3)C[C@H]21 | -5.05%
40 | CCOC(=O)CN(CC(F)(F)F)C(=O)c1nc(C)n2ccccc12 | 22.3%
41 | O=C(O)[C@@H]1CN(C(=O)CSCCN2CCCC2)C[C@H]1c1ccccc1 | 39.3%
42 | CC(=O)N1Cc2ccccc2OC2(CCN(C(=O)C3CC3)CC2)C1 | 37.8%
43 | O=C(c1cccs1)N1CCN(CC2CC2)c2ncccc2C1 | -22.5%
44 | Fc1ccc(CN2CCC(c3n[nH]c4nccnc34)CC2)cc1F | 35.3%

Row | Compound | INHIBITION
45 | CS(=O)(=O)c1ccc(C(=O)NCc2nc3cc(F)ccc3[nH]2)cc1 | 52.2%
46 | CCOCC1CN(C(=O)C2CCOCC2)Cc2cnn(C)c21 (stereo not given) | 59.9%
47 | Cc1ccccc1CSc1nc(N)cc(N2CC[C@@H](O)C2)n1 | 42.1%
48 | COCC(=O)N1CCN(C)C(=O)C(Cc2ccccc2-c2cccs2)C1 (stereo not given) | -20.6%
49 | c1cc2nccc(CC3CCCN(C4CCOCC4)CC3)c2cn1 (stereo not given) | 15.9%
50 | CCn1c(C2CCNCC2)nn(Cc2ccc(C(=O)NC)o2)c1=O | 52.1%
51 | c1cnc(N2CCc3onc(CN4CCOCC4)c3C2)cn1 | 12.6%
52 | Cn1ncc(C(=O)N2CCN(S(C)(=O)=O)CC2)c1Cl | -10.95%
53 | COCC(=O)N1CCC(c2cc(-c3ccc(C)cc3)n[nH]2)C1 (stereo not given) | -16.9%
54 | CCc1cc(N[C@H](C(N)=O)C(C)C)n2nc(C)c(C)c2n1 | 16.3%
55 | CC(C)OCCCNS(=O)(=O)c1ccc2c(c1)NC(=O)C(C)O2 (stereo not given) | -4.87%
56 | CCN(CC)c1ncc(CNCC2CCCn3ccnc32)s1 (stereo not given) | 30.8%
57 | CCOCCN1CCC(c2cncc(C)n2)CC1 | 10.155%
58 | COC(=O)C(C)N1CCCc2cc(OC)ccc2C1 (stereo not given) | 59.2%
59 | Cc1nc(CN2CCC3(CC2)NC(=O)CC3c2ccncc2)cs1 (stereo not given) | 45.7%
60 | CC(C)NC(=O)N1CCC2(CC1)COc1ccccc1S(=O)(=O)N(C)C2 | 4.57%
61 | CC(C)c1nc2n(n1)CC(NCc1nc(C3CC3)no1)CC2 (stereo not given) | 16.8%
62 | Cc1cc(C(=O)N2C[C@@H]3CC[C@H]2CN(C(=O)c2ccncc2)C3)cs1 | 38%
63 | CC1Cc2ccccc2N1Cc1occc1C(=O)NCC(=O)N(C)C (stereo not given) | 53.9%
64 | Cn1ncc2ccc(C3CCCN(Cc4ccsc4)C3)nc21 (stereo not given) | 33.45%
65 | c1csc(N2CCN(c3ncnc4sccc34)CC2)n1 | 38.5%
